Assay results: PubChem BioAssay AID1529 (NMMLSC, 2009)
In all, about 290,000 compounds went through this assay and about 4,200 (1.4%) were called active.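 Rule for the calls: active = binding response more than 3 SD above or below the average of its plate-row segment, actives on both sides; inconclusive = wells at one plate position flagged as instrument error; inactive = the rest.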 For the sample, actives were picked, then their nearest neighbours and some compounds at random.

Target: Mitogen-activated protein kinase kinase kinase 3 (Homo sapiens) (UniProt Q99759)
Assay: compounds raising or lowering MEK5 association with MEKK3 PB1 – biochemical, wildtype MEKK3, multiplex bead flow cytometry, Alexa488-MEK5, primary screen (AID 1529);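 note: Alexa488 bead fluorescence after subtracting the streptavidin-only scavenger bead signal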
Details: bead-based flow cytometry, Alexa488-MEK5 binding to MEKK3; at 10 µM; actives lie on both sides; 0 = blocked by unlabeled MEK5, 100 = vehicle

Mitogen-activated protein kinase kinase kinase 3 (Homo sapiens), sequence (Q99759 whole entry, looked up): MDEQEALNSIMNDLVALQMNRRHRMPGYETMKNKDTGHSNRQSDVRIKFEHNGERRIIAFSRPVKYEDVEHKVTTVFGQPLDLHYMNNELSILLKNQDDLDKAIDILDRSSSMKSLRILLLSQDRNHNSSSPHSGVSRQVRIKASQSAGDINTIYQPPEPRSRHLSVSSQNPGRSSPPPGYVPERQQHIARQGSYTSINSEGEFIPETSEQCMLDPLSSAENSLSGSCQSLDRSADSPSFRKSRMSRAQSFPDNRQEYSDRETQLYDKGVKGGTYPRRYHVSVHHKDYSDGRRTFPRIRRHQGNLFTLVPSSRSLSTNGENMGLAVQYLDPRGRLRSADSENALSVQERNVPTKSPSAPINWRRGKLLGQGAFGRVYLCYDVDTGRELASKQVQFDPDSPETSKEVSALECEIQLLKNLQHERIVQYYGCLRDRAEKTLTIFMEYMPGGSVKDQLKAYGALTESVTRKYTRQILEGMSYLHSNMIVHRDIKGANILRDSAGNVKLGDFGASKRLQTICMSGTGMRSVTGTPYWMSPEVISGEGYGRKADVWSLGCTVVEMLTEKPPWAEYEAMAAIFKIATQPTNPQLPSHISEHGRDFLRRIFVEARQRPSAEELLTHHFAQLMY

Binding response (% of control), inactive:
OCC[C@H]1C[C@H](O)[C@@H](O)[C@]2(CCCCO2)O1 100%
Cc1nc(-c2ccc(Cl)cc2)sc1C1(C)CC(c2ccc(Br)cc2)=NO1 (stereo not given) 100%
COc1cccc(C(=O)OCc2cc(=O)oc3c(C)c(C)ccc23)c1OC 103%
Cc1c(C(=O)N2CCCC2)c(S(=O)(=O)NCC(C)c2ccccc2)c(C)n1C (stereo not given) 101%
CC(C)(C)NC(=O)c1cc(NC(=O)c2ccco2)cc(NC(=O)c2ccco2)c1 101%
CCS(=O)(=O)Nc1ccc(C2=NN(C(C)=O)C(c3cccs3)C2)cc1 (stereo not given) 55%
Oc1ccc(Br)cc1/C=N/Nc1ccccn1 99%
CC1=NN(C(=O)CCCc2ccccc2)C(O)(C(F)(F)F)C1 (stereo not given) 108%
C=CCOc1cccc(C2NC(=O)c3ccccc3O2)c1 (stereo not given) 91%
O=C(CC(c1ccccc1)c1ccccc1)NCC(O)c1ccc([N+](=O)[O-])cc1 (stereo not given) 101%
Cc1ccc(CN(CC(=O)NC2CCCCC2)C(=O)c2csnn2)cc1 103%
CC(C)CNS(=O)(=O)c1ccc(CCC(=O)NCc2ccc(Cl)cc2)cc1 96%
CCn1c(=S)sc2c(=O)n(CC(=O)Nc3cccc(Br)c3)c(C)nc21 102%
Cc1ccc(-c2ccc(/C=C(\C#N)C(N)=S)o2)c([N+](=O)[O-])c1 100%
CCCCC(CC)CNCc1cccn1CCN1CCOCC1 (stereo not given) 100%
O=C(Nc1c2c(nn1-c1cccc(Cl)c1)CS(=O)(=O)C2)c1cccs1 82%
COC(=O)c1c(NC(=O)CCCC(=O)O)sc2c1CCCCC2 99%
COc1ccc(OCCCCN2CCC(C)CC2)cc1 108%
COC(=O)c1ccc(/C=N/NC(=O)C(=O)N2CCCCCC2)cc1 101%
COc1nnc(-c2ccc(C)c(S(=O)(=O)N(C)C)c2)c2ccccc12 101%
O=S(=O)(c1cccc(Cn2nnc(-c3ccc(F)cc3)n2)c1)N1CCOCC1 103%
CC(=O)c1c(C)oc2ccc(NS(=O)(=O)c3ccc(C(=O)O)cc3)cc12 99%
Cc1[nH]n(-c2ccccc2)c(=O)c1/C=N/NC(=O)c1ccoc1C 108%
COc1ccc(C(=O)NCc2nnc(SCC(=O)Nc3cccc(OC)c3)o2)cc1 102%
CC(C)(C)C(=O)Nc1ccc(-c2cn3cccnc3n2)cc1 107%
CCOC(=O)CSc1nnc(CNc2nc(-c3ccccc3)cs2)n1C 92%
Cc1ccc(-c2nc3ccccc3[nH]2)cc1NC(=O)c1sc2ccccc2c1Cl 102%
COc1ccc(CC(=O)Nc2ccc(C(=O)NC(C)(C)C)cc2)cc1 97%
CC(=O)Nc1cccc(Oc2cc(C#N)c(C#N)cc2N2CCOCC2)c1 97%
O=C(Cn1cnc([N+](=O)[O-])n1)NCCc1ccccc1 102%
CCc1nnc(NC(=O)CCN(c2ccc(C)cc2)S(=O)(=O)c2ccccc2)s1 108%
O=C(O)C(c1ccccc1)N1C(=O)/C(=C\c2ccc(-c3cccc(Cl)c3)o2)SC1=S (stereo not given) 96%
Cn1cccc1/C=N/NC(=O)CNc1cccc2ccccc12 103%
Cc1ccc2oc(C(=O)N3CCN(C)C[C@@H]3C(C)C)c(C)c2c1 102%
COc1cc2cc(C(=O)N/N=C/c3cccc(OC)c3OC)[nH]c2cc1OC 94%
Cc1ccc(NC(=O)CN2CCC(C(N)=O)CC2)cc1[N+](=O)[O-] 98%
CN(C)C(=O)CCC(=O)N1CCCCC1C(=O)Nc1ccc(Oc2ccccc2F)cc1 (stereo not given) 105%
COc1ccc(C(=O)NC(=S)NC2CCCCC2)cc1 106%
CC1CCCC(C)N1C(=O)CSc1nnnn1C1CCCC1 (stereo not given) 101%
CCNC(=O)Nc1ccc(S(=O)(=O)Nc2cnc(C)nc2C)cc1 101%
CS(=O)(=O)N1CCN(CC(=O)NC2CCCC2)CC1 99%
COc1ccc(C(=O)NC(=S)N2CCCCC2c2cccnc2)cc1OC (stereo not given) 98%
O=C(Nc1cccc(NC(=O)c2cccc(F)c2)c1)c1ccccc1 101%
O=C(Cn1cc(C(=O)C2CC2)c2ccccc21)Nc1ccccc1Cl 99%
CCOC(=O)C1CN(S(=O)(=O)c2ccc(OC)cc2)c2cc(Cl)ccc2O1 (stereo not given) 105%
CN(CCc1ccccn1)C(=O)c1ccc(OC2CCN(CCc3ccccc3)CC2)cc1 98%
CC1=NN(C(=O)CCc2ccccc2O)C(O)(C(F)(F)F)C1 (stereo not given) 90%
COc1cc(NC(=O)CN2C(=O)NC(C)(c3ccc(OC(F)F)cc3)C2=O)cc(OC)c1OC (stereo not given) 100%

Binding response (% of control), active:
CCOC(=O)Cc1csc(NC(=O)CSc2nc(C)cc(=O)[nH]2)n1 58% [inhibitor]
CCCN(CCC)c1nc2c(C)cccn2c(=O)c1/C=C1/SC(=S)N(Cc2ccco2)C1=O 32% [inhibitor]
CC(C)CC(=O)NC(=S)NCc1ccccc1 141%
Cc1cc(Cl)ccc1OCc1nc(-c2ccncc2)no1 73% [inhibitor]
CCOC(=O)c1c(Cc2ccc(Cl)cc2)c[nH]c1C 136%
O=C(O)C1CCN(c2ccc([N+](=O)[O-])cc2[N+](=O)[O-])CC1 49% [inhibitor]
COC(=O)c1c(NC(=O)COC(=O)[C@@H](NS(=O)(=O)c2ccccc2)C(C)C)sc2c1CCC2 2% [inhibitor]
COc1cc(-c2nc(-c3ccncc3)no2)cc(OC)c1OC 1% [inhibitor]
COC(=O)c1cc(NC(=O)c2cc(C(C)(C)C)nn2Cc2cccc(C)c2)ccc1N1CCOCC1 134%
CCc1ccc2nc(Nc3ncc(C(C)=O)c(C)n3)nc(C)c2c1 49% [inhibitor]
COc1ccc(-c2[nH]ncc2CN(C)Cc2c(C)n[nH]c2C)c(OC)c1 0% [inhibitor]
Cn1c2ccccc2c(=O)c2c(=O)n(Cc3ccco3)c(COc3ccccc3)nc21 130%
